# Hits are enriched below; roughly 3.9% of the tested compounds scored in any of these assays.
# Mtb FBA inh: Mtb FBA enzyme inhibitors, primary screen, biochemical, fluorescence, strain H37Rv; inhibition, % at 1 µM; actives 2.3% (n = 360,000); purified M. tuberculosis FBA, fluorescence read-out; Fructose-bisphosphate aldolase (Mycobacterium tuberculosis (strain ATCC 25618 / H37Rv)), …; AID 588726, 2011;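 further: 0% = vehicle and 100% = reference inhibitor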
# Target sequence (P9WQA3 whole entry, looked up): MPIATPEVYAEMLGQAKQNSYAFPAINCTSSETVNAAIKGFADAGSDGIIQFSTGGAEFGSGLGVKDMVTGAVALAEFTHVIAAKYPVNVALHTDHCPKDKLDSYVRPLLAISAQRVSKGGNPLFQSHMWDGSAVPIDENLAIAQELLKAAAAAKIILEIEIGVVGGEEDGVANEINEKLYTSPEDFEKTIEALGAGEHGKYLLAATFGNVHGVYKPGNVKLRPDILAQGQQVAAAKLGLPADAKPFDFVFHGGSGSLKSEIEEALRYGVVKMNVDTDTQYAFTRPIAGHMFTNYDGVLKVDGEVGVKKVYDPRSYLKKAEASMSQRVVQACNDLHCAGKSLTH
# GDH-TPI counter-1: GDH-TPI coupling enzyme inhibitors, primary screen, artefact control for M. tuberculosis FBA inhibitor project, biochemical, absorbance, full deck; GDH-TPI coupled enzyme counterscreen, NADH absorbance; inhibition, % at 4.8 µM; actives 1.2% (n = 360,000); in the data active means inhibition above about 30%;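 further: 0% = DMSO wells and 100% = wells lacking the enzyme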
# SARS 3CLpro inh: SARS-CoV 3CLpro protease inhibitors, primary screen, biochemical, quenched FRET. Replicase polyprotein 1ab (Severe acute respiratory syndrome coronavirus), P0C6X7. recombinant SARS-CoV 3CLpro, quenched FRET peptide cleavage. inhibition, % at 6 µM. actives 0.14% (n = 290,000). AID 1706, 2009; in the data active means inhibition above about 12%
# Vc quorum ag: inducers of Vibrio cholerae quorum light production without autoinducers, primary screen, BH1578 luxS cqsA deficient, single point; AID 588436, 2011; actives 0.16% (n = 350,000); V. cholerae BH1578 lux reporter, luminescence, 6 h; activation, % at 18.7 µM; in the data active means activation mostly above about 9.7%, no sharp cut-off
# PrPC TRFRET: inhibitors of human cell surface prion protein PrPC, primary screen, cell-based, TR-FRET. TR-FRET read-out. AID 720596, 2013. actives 0.43% (n = 370,000). Major prion protein (Homo sapiens), P04156. inhibition, % at 13.8 µM; in the data active means inhibition above about 24%; further: 0% = median of the test wells and 100% = reference compound wells
# Mtb FBA confirm: M. tuberculosis aldolase blockers, biochemical, fluorescence, strain H37Rv, confirmation. inhibition, % at 1 µM. actives 78% (n = 5,600). AID 651616, 2012. purified M. tuberculosis FBA, fluorescence read-out. shares compounds with Mtb FBA inh;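 further: 0% = vehicle wells and 100% = reference inhibitor wells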
# GDH-TPI counter-2: GDH-TPI coupling enzyme inhibitors, artefact control for M. tuberculosis FBA inhibitor project, biochemical, fluorescence, high throughput | shares compounds with Mtb FBA inh | GDH-TPI coupled enzyme counterscreen | inhibition, % at 1 µM | actives 81% (n = 5,600); in the data active means inhibition above about 10%
# * = called active by the depositor; i = inactive; x = no result shown; + = active, no number. Unless noted, no stated cut-off is given here; in the data, active means inhibition above about 27%; inactive means the rest.
SMILES,Mtb FBA inh,GDH-TPI counter-1,SARS 3CLpro inh,Vc quorum ag,PrPC TRFRET,Mtb FBA confirm,GDH-TPI counter-2
O=C(COc1ccccc1)Nc1nnc(S(=O)(=O)N2CCCCCC2)s1,6,12,6,0,-6,x,x
CC1CCC2(CC1)CCN(CCCOC(=O)Nc1cccc(F)c1)C2=O (centres undefined),x,x,x,x,14,x,x
Cc1cccc2c(SCC(N)=O)nc(-c3ccccc3)nc12,0,3,-3,0,6,x,x
O=C(Nc1ccccc1)c1ccccc1NC(=O)c1ccccc1[N+](=O)[O-],3,3,x,0,-16,x,x
Cn1c(C(=O)NCCCN2CCCC2=O)cc2c(=O)n(C)c3ccccc3c21,11,-14,-5,0,9,x,x
COCCNC(=O)C1CCCN(S(=O)(=O)c2c(C)noc2/C=C/c2cccs2)C1 (centres undefined),3,22,-1,0,4,x,x
Cc1ccc(N2C(=O)c3ccccc3C2=O)cc1,2,-9,3,0,10,x,x
Cc1nc(N2CCC(C)CC2)c2c(C)c(C(=O)Nc3ccc(C(F)(F)F)cc3)sc2n1,34*,13,-4,0,0,1,-1
Cc1ccc(-c2cc(C(=O)OCC(=O)NC3CC3)c3ccccc3n2)cc1,37*,9,x,-1,-5,95*,81*
N=c1oc2ccccc2cc1C(=O)Nc1ccccc1,4,0,-6,-1,1,x,x
Cc1ccc2nc(C3CCCCC3)c(Cc3ccccc3)n2c1,28*,x,x,x,10,3,-3
Cc1ccc2nc(-c3ccco3)c(Cc3ccccc3)n2c1,36*,x,x,x,-4,181*,108*
CNC(=O)c1cc2cc(OC)ccc2n1CCN(C)C,29*,0,-5,-1,-12,110*,74*
CC(/C=N\NC(=O)CN1CCN(S(=O)(=O)c2ccc(C)cc2)CC1)=C\c1ccccc1,-2,-1,5,-3,-6,x,x
CN(C)S(=O)(=O)c1ccc(Cl)c(NC(=O)COc2ccccc2[N+](=O)[O-])c1,0,9,3,0,2,x,x
COc1ccc(Nc2nc3ccccc3n2C)cc1,2,-4,0,i,2,x,x
CC(Oc1ccc2c3c(c(=O)oc2c1)CCC3)C(=O)N[C@@H](Cc1ccccc1)C(=O)O (some centres undefined),23,12,-3,-1,-6,x,x
COc1ccc(S(=O)(=O)Nc2ccc(Cc3ccncc3)cc2)cc1OC,2,1,-5,0,11,x,x
CCOc1ccc(-c2cc(C)n3nc(C(N)=O)cc3n2)cc1,52*,5,-2,i,-28,-2,-1
CN(CCOc1ccccc1)C(=O)c1cc(S(=O)(=O)N2CCOCC2)ccc1Cl,31*,8,x,-4,4,146*,116*
COCC(C)n1c(C)cc(C(=O)COC(=O)CN=C2NS(=O)(=O)c3ccccc32)c1C (centres undefined),3,4,7,0,10,x,x
N#Cc1cccnc1N1CCC(C(N)=O)CC1,30*,9,0,-1,0,50*,38*
CCOC(=O)C(=O)C1=C(N2CCOCC2)/C(=C\c2ccc(F)cc2)CC1,-8,21,4,i,-1,x,x
CCOC(=O)c1nc2sc3c(c2c(=O)[nH]1)CCC(C)C3 (centres undefined),101*,12,-3,i,2,74*,57*
Cc1cccc(S(=O)(=O)Nc2nc3ccccc3nc2NCc2ccco2)c1,8,21,-3,i,4,x,x
CCOC(=O)c1[nH]c2cc(OC)c(OC)cc2c1NC(=O)C(C)N1CCN(Cc2ccccc2)CC1 (centres undefined),47*,14,0,8,1,+,+
CCCCN(CC)CCCNC(=O)c1cn(CC(C)C)c(=O)c2c1c1ccccc1n2C,20,7,0,-1,-13,x,x
